Experimental data: the supplement of paper PMC8728848
This excerpt belongs to a sample that is enriched for the strongest signals.

Legend:
Assay in all cases: glycan array binding signal (z-score within array); higher = stronger binding
Conditions in all cases: glycan notation: IUPAC condensed, linker removed
Fuc(a1-2)Gal = biological target: Fuc(a1-2)Gal
Outline: (§1)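 The Consortium for Functional Glycomics database supplied 3228 glycan arrays, of which those lacking an available protein sequence were dropped. The binding signal, a within-array Z-score, was averaged across arrays of the same protein sequence and across linkers. Negative scores can be read as non-binding.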

[1] = biological target: Fuc(a1-2)Gal(b1-3)GlcNAc(b1-2)Man(a1-3)[Fuc(a1-2)Gal(b1-3)GlcNAc(b1-2)Man(a1-6)]Man(b1-4)GlcNAc(b1-4)[Fuc(a1-6)]GlcNAc
Outline: as §1

[2] = biological target: Fuc(a1-2)Gal(b1-3)GlcNAc(b1-3)[Neu5Ac(a2-6)Gal(b1-4)GlcNAc(b1-6)]Gal(b1-4)Glc
Outline: as §1

[3] = biological target: Fuc(a1-2)Gal(b1-3)GlcNAc6S
Outline: as §1

[4] = biological target: Fuc(a1-2)Gal(b1-3)[Fuc(a1-4)]GlcNAc
Outline: as §1

[5] = biological target: Fuc(a1-2)Gal(b1-4)GlcNAc(b1-2)Man
Outline: as §1

[6] = biological target: Fuc(a1-2)Gal(b1-4)GlcNAc(b1-3)Gal(b1-4)GlcNAc(b1-3)Gal(b1-4)GlcNAc
Outline: as §1

[7] = biological target: Fuc(a1-2)Gal(b1-4)[Fuc(a1-3)]GlcNAc(b1-2)[Fuc(a1-2)Gal(b1-4)[Fuc(a1-3)]GlcNAc(b1-4)]Man(a1-3)[Fuc(a1-2)Gal(b1-4)[Fuc(a1-3)]GlcNAc(b1-2)Man(a1-6)]Man(b1-4)GlcNAc(b1-4)GlcNAc
Outline: as §1

[8] = biological target: Fuc(a1-2)[Gal(a1-3)]Gal(b1-3)GalNAc
Outline: as §1

[9] = biological target: Fuc(a1-2)[Gal(a1-3)]Gal(b1-3)GlcNAc
Outline: as §1

[10] = biological target: Fuc(a1-2)[Gal(a1-3)]Gal(b1-4)Glc
Outline: as §1

[11] = biological target: Fuc(a1-2)[GalNAc(a1-3)]Gal(b1-4)GlcNAc(b1-6)GalNAc
Outline: as §1

[12] = biological target: Fuc(a1-2)[GalNAc(a1-3)]Gal(b1-4)[Fuc(a1-3)]GlcNAc(b1-3)GalNAc
Outline: as §1

[13] = biological target: Fuc(a1-3)[Gal3S(b1-4)]Glc
Outline: as §1

Gal(a1-3)Gal(b1-4)GlcNAc = biological target: Gal(a1-3)Gal(b1-4)GlcNAc
Outline: as §1

[14] = biological target: Gal(a1-3)[Gal(a1-4)]Gal(b1-4)GlcNAc
Outline: as §1

[15] = biological target: Gal(b1-3)GalNAc(a1-3)[Fuc(a1-2)]Gal(b1-4)GlcNAc
Outline: as §1

[16] = biological target: Gal(b1-3)GlcNAc(a1-6)Gal(b1-4)GlcNAc
Outline: as §1

[17] = biological target: Gal(b1-3)GlcNAc(b1-3)Gal(b1-4)GlcNAc(b1-6)[Gal(b1-3)GlcNAc(b1-3)]Gal(b1-4)Glc
Outline: as §1

[18] = biological target: Gal(b1-3)GlcNAc(b1-3)GalNAc
Outline: as §1

[19] = biological target: Gal(b1-3)GlcNAc(b1-6)[Gal(b1-3)]GalNAc
Outline: as §1

[20] = biological target: Gal(b1-3)[Fuc(a1-4)]GlcNAc(b1-2)Man
Outline: as §1

[21] = biological target: Gal(b1-4)GlcNAc(b1-3)Gal(b1-4)Glc
Outline: as §1

[22] = biological target: Gal(b1-4)GlcNAc(b1-3)Gal(b1-4)GlcNAc(b1-3)Gal(b1-4)GlcNAc(b1-3)Gal(b1-4)GlcNAc(b1-2)Man(a1-3)[Gal(b1-4)GlcNAc(b1-3)Gal(b1-4)GlcNAc(b1-3)Gal(b1-4)GlcNAc(b1-3)Gal(b1-4)GlcNAc(b1-2)Man(a1-6)]Man(b1-4)GlcNAc(b1-4)GlcNAc
Outline: as §1

[23] = biological target: Gal(b1-4)GlcNAc(b1-3)Gal(b1-4)GlcNAc(b1-3)Gal(b1-4)GlcNAc(b1-3)Gal(b1-4)GlcNAc(b1-3)Gal(b1-4)GlcNAc(b1-2)Man(a1-3)[Gal(b1-4)GlcNAc(b1-3)Gal(b1-4)GlcNAc(b1-3)Gal(b1-4)GlcNAc(b1-3)Gal(b1-4)GlcNAc(b1-3)Gal(b1-4)GlcNAc(b1-2)Man(a1-6)]Man(b1-4)GlcNAc(b1-4)GlcNAc
Outline: as §1

[24] = biological target: Gal(b1-4)GlcNAc(b1-3)Gal(b1-4)GlcNAc(b1-3)[Gal(b1-4)GlcNAc(b1-3)Gal(b1-4)GlcNAc(b1-6)]GalNAc
Outline: as §1

GalNAc(b1-3)GlcNAc = biological target: GalNAc(b1-3)GlcNAc
Outline: as §1

GalNAc(b1-4)GlcNAc = biological target: GalNAc(b1-4)GlcNAc
Outline: as §1

[25] = biological target: GalNAc(b1-4)GlcNAc(b1-2)Man
Outline: as §1

[26] = biological target: GlcNAc(a1-4)Gal(b1-4)GlcNAc(b1-3)Gal(b1-4)GlcNAc(b1-3)Gal(b1-4)GlcNAc
Outline: as §1

[27] = biological target: GlcNAc(a1-6)Gal(b1-4)GlcNAc
Outline: as §1

[28] = biological target: GlcNAc(b1-3)Gal(b1-4)GlcNAc(b1-2)[GlcNAc(b1-3)Gal(b1-4)GlcNAc(b1-6)]Man(a1-6)[GlcNAc(b1-3)Gal(b1-4)GlcNAc(b1-2)Man(a1-3)]Man(b1-4)GlcNAc(b1-4)GlcNAc
Outline: as §1

[29] = biological target: GlcNAc(b1-3)Gal(b1-4)GlcNAc(b1-3)Gal(b1-4)GlcNAc(b1-2)Man(a1-3)[GlcNAc(b1-3)Gal(b1-4)GlcNAc(b1-3)Gal(b1-4)GlcNAc(b1-2)Man(a1-6)]Man(b1-4)GlcNAc(b1-4)[Fuc(a1-6)]GlcNAc
Outline: as §1

[30] = biological target: GlcNAc(b1-4)Gal(b1-4)GlcNAc
Outline: as §1

GlcNAc(b1-4)GlcNAc = biological target: GlcNAc(b1-4)GlcNAc
Outline: as §1

[31] = biological target: GlcNAc(b1-4)GlcNAc(b1-4)GlcNAc(b1-4)GlcNAc(b1-4)GlcNAc
Outline: as §1

[32] = biological target: Neu5Ac(a2-3)Gal(b1-3)GalNAc(b1-4)[Neu5Ac(a2-3)]Gal(b1-4)Glc
Outline: as §1

[33] = biological target: Neu5Ac(a2-3)Gal(b1-3)[Fuc(a1-4)]GlcNAc(b1-3)Gal(b1-3)[Fuc(a1-4)]GlcNAc
Outline: as §1

[34] = biological target: Neu5Ac(a2-3)Gal(b1-4)GlcNAc(b1-2)Man(a1-3)[Neu5Ac(a2-3)Gal(b1-4)GlcNAc(b1-2)Man(a1-6)]Man(b1-4)GlcNAc(b1-4)[Fuc(a1-6)]GlcNAc
Outline: as §1

[35] = biological target: Neu5Ac(a2-3)Gal(b1-4)GlcNAc6S
Outline: as §1

[36] = biological target: Neu5Ac(a2-3)[GalNAc(b1-4)]Gal(b1-4)GlcNAc
Outline: as §1

Neu5Ac(a2-6)Gal(b1-4)Glc = biological target: Neu5Ac(a2-6)Gal(b1-4)Glc
Outline: as §1

[37] = biological target: Neu5Ac(a2-6)Gal(b1-4)GlcNAc
Outline: as §1

[38] = biological target: Neu5Ac(a2-6)Gal(b1-4)GlcNAc(b1-2)Man(a1-3)[GlcNAc(b1-2)Man(a1-6)]Man(b1-4)GlcNAc(b1-4)GlcNAc
Outline: as §1

[39] = biological target: Neu5Ac(a2-6)Gal(b1-4)GlcNAc(b1-2)Man(a1-3)[Neu5Ac(a2-6)Gal(b1-4)GlcNAc(b1-2)Man(a1-6)]Man(b1-4)GlcNAc(b1-4)[Fuc(a1-6)]GlcNAc
Outline: as §1

[40] = biological target: Neu5Ac(a2-6)Gal(b1-4)GlcNAc(b1-2)[Neu5Ac(a2-6)Gal(b1-4)GlcNAc(b1-4)]Man(a1-3)[GlcNAc(b1-4)][Neu5Ac(a2-6)Gal(b1-4)GlcNAc(b1-2)[Neu5Ac(a2-6)Gal(b1-4)GlcNAc(b1-6)]Man(a1-6)]Man(b1-4)GlcNAc(b1-4)GlcNAc
Outline: as §1

[41] = biological target: Neu5Ac(a2-6)Gal(b1-4)GlcNAc(b1-3)[Neu5Ac(a2-6)Gal(b1-4)GlcNAc(b1-6)]GalNAc
Outline: as §1

[42] = biological target: Neu5Ac(a2-6)Gal(b1-4)GlcNAc6S
Outline: as §1

[43] = biological target: Neu5Ac(a2-6)GlcNAc(b1-4)GlcNAc(b1-4)GlcNAc
Outline: as §1

[44] = biological target: Neu5Ac(a2-8)Neu5Ac(a2-3)Gal(b1-3)GalNAc(b1-4)[Neu5Ac(a2-8)Neu5Ac(a2-3)]Gal(b1-4)Glc
Outline: as §1

Neu5Gc(a2-6)GalNAc = biological target: Neu5Gc(a2-6)GalNAc
Outline: as §1

B1: AT1G15820(NC) (Arabidopsis thaliana) (protein)
chain: MAMAVSGAVLSGLGSSFLTGGKRGATALASGVGDAIAPFSFGSLLGTQLLLMGWVESKRWVDFFNPDSQSVEWATPWSKTAENFANYTGDQGYPGGRFFDPLGLAGKNRDGVYEPDFEKLERLKLAEIKHSRLAMVAMLIFYFEAGQGKTPLGALGL
- glycan array binding signal (z-score) (Fuc(a1-2)Gal): 4.29
- glycan array binding signal (z-score) [1]: 3.01
- glycan array binding signal (z-score) [2]: -0.346
- glycan array binding signal (z-score) [3]: -0.5
- glycan array binding signal (z-score) [4]: -0.307
- glycan array binding signal (z-score) [5]: 0.457
- glycan array binding signal (z-score) [6]: -0.439
- glycan array binding signal (z-score) [7]: -0.506
- glycan array binding signal (z-score) [8]: 0.211
- glycan array binding signal (z-score) [9]: -0.395
- glycan array binding signal (z-score) [10]: -0.243
- glycan array binding signal (z-score) [11]: -0.49
- glycan array binding signal (z-score) [12]: 4.75
- glycan array binding signal (z-score) [13]: -0.315
- glycan array binding signal (z-score) (Gal(a1-3)Gal(b1-4)GlcNAc): -0.211
- glycan array binding signal (z-score) [14]: 4.55
- glycan array binding signal (z-score) [15]: -0.432
- glycan array binding signal (z-score) [16]: -0.36
- glycan array binding signal (z-score) [17]: 5.77
- glycan array binding signal (z-score) [18]: -0.541
- glycan array binding signal (z-score) [19]: -0.208
- glycan array binding signal (z-score) [20]: -0.282
- glycan array binding signal (z-score) [21]: 3.65
- glycan array binding signal (z-score) [22]: 0.202
- glycan array binding signal (z-score) [23]: 0.01
- glycan array binding signal (z-score) [24]: 4.39
- glycan array binding signal (z-score) (GalNAc(b1-3)GlcNAc): -0.221
- glycan array binding signal (z-score) (GalNAc(b1-4)GlcNAc): 7.2
- glycan array binding signal (z-score) [25]: -0.306
- glycan array binding signal (z-score) [26]: -0.156
- glycan array binding signal (z-score) [27]: -0.626
- glycan array binding signal (z-score) [28]: 0.582
- glycan array binding signal (z-score) [29]: 2.99
- glycan array binding signal (z-score) [30]: 0.405
- glycan array binding signal (z-score) (GlcNAc(b1-4)GlcNAc): -0.216
- glycan array binding signal (z-score) [31]: 4.7
- glycan array binding signal (z-score) [32]: -0.581
- glycan array binding signal (z-score) [33]: -0.555
- glycan array binding signal (z-score) [34]: -0.329
- glycan array binding signal (z-score) [35]: -0.18
- glycan array binding signal (z-score) [36]: -0.475
- glycan array binding signal (z-score) (Neu5Ac(a2-6)Gal(b1-4)Glc): -0.637
- glycan array binding signal (z-score) [37]: -0.363
- glycan array binding signal (z-score) [38]: -0.052
- glycan array binding signal (z-score) [39]: 0.316
- glycan array binding signal (z-score) [40]: -0.4
- glycan array binding signal (z-score) [41]: -0.424
- glycan array binding signal (z-score) [42]: -0.322
- glycan array binding signal (z-score) [43]: -0.481
- glycan array binding signal (z-score) [44]: 5.08
- glycan array binding signal (z-score) (Neu5Gc(a2-6)GalNAc): -0.493
